In PubChem BioAssay (NCI) one finds growth data, which are given here for 40 compounds.

This is part of a sample that, as a whole, favours compounds with a hit. Of some 83,000 tested, about 20% had one in any assay.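 Note: values are percent growth. 100 is the growth of untreated cells, values between 100 and 0 indicate rising inhibition; between -100 and 0 indicates cell death.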 Calls of active or inactive are those of the source.

The test system of this experiment is A549/ATCC NSCLC. Nature of the experiment: NCI-60 one-dose screen, 48 h (100 = growth as untreated, 0 = no growth, -100 = all killed). Particulars: 10 µM. Here is the method: Growth inhibition of the A549/ATCC human Non-Small Cell Lung tumor cell line is measured as a screen for anti-cancer activity. Cells are grown in 96 well plates and exposed to the test compound for 48 hours. Compounds are tested at a single concentration, which is 10^-5 M for most compounds. The reported endpoint is percent growth (GI% or GIPRCNT), where numbers from 0 - 100% represent growth inhibition, and numbers from -100% - 0 represent cell death. For example, a value of 40 represents 60% growth inhibition. A value of 0 means no net growth occurred over the course of the experiment. A value of -40 indicates 40% of cells at the beginning of the experiment died by the end of the experiment. A value of -100 means all cells are dead at the end of the experiment.
NCI-60 Human Tumor Cell Lines Screen was performed using the standard one-dose NCI protocol, which is described in more detail at https://dtp.cancer.gov/discovery_development/nci-60/default.htm.
Compounds with GIPRCNT values below 10 were considered active. Activity score was based on GIPRCNT using the following formula: […]
Score is 0 for GIPRCNT values of 100 or above, 50 for GIPRCNT values of 0, and 100 for GIPRCNT values of -100.
In the case of `COc1ccc(-c2nc(-c3nc4ccc(OC)cc4[nH]3)cc3c2[nH]c2ccccc23)cc1`, the growth is 12.9% (inactive).
Consider `CN(C)CCN1C(=O)c2cccc3c(-c4ccc5ncn(C6CCCCC6)c5c4)ccc(c23)C1=O`, for which the growth was 3.34% (active).
Regarding `CC1(O)CCC2CC3OC3(C)CCC3OC3(C)CCC1C2(C)C` (stereo not given), the growth is 90.7% (inactive).
For `Oc1[nH]c2ccc(Cl)cc2c1/C=c1/ccc2c(c1)N=C(c1cccs1)N=2`, the growth is 63.5% (inactive).
Regarding `CCOCCOCCOCCOCCOCCOCCOCCOCCOCCO` (tested in a mixture with another compound), the growth was 14% (inactive).
As for `N#Cc1ncc(-c2cc(F)c(F)c(F)c2)c(NC2CCCCCC2)n1`, the growth is 95.8% (inactive).
In the case of `O=C(O)CN1C(=O)c2cccc3cccc(c23)C1=O`, the growth is 95.4% (inactive).
As for `O=C1NC(=O)c2ncccc21`, the growth is 98.8% (inactive).
In the case of `CCCCCC(=O)c1ccc(OCCCN2CCN(C(=O)OCC)CC2)cc1`, the growth is 94.8% (inactive).
To `Clc1ccccc1N=Cc1ccc2c(c1)OCO2` belongs 98.2% (inactive); to `CC(=O)N1N=C(c2ccc(Cl)cc2)CC1c1sc(Cl)nc1Cl` (stereo not given), 78.5% (inactive); to `COc1ccc(-c2cc(/C=C3\C(=O)Nc4ccc(Cl)cc43)[nH]n2)cc1OC`, 89.5% (inactive).
Then `COc1cccc(-c2cc(-c3cccc(NS(C)(=O)=O)c3)nc(N)c2C#N)c1O`, with 31% (inactive).
`CCN(CC)CCC(CNc1c(C)cnc2cc(Cl)ccc12)c1ccc(Cl)c(Cl)c1` (stereo not given): the growth is 64.1% (inactive).
Then `COc1ccc(Oc2nc(NC3CCCC3)nc(Sc3ccc(OC)cc3)n2)cc1`, with 72.8% (inactive).
For the compound `COc1cc(/C=C2\Oc3cc(OCC(=O)c4ccccc4)ccc3C2=O)cc(OC)c1OC`, the growth is 118% (inactive).
Then `Cn1c([N+](=O)[O-])cnc1/C=C1\Oc2cc(Cl)ccc2C1=O`, with 3.98% (active); and `CC/C(=C(/c1ccc(OCCN(C)C)cc1)c1ccc(OC(=O)CCCCCCCCC(=O)c2c(C)[nH]c(/C=C3\N=C(c4ccc[nH]4)C=C3OC)c2C)cc1)c1ccccc1`, with 50% (inactive); and `COc1cc2cc3c(nc2cc1OC)CCN3Cc1ccc(NC(=O)Nc2cc(C(F)(F)F)cc(C(F)(F)F)c2)cc1`, with 52.1% (inactive).
In the case of `COc1ccc(-c2nc3sc(C4CC4)nn3c2/C=C2/C(=O)Nc3ccc(OC)cc32)cc1`, the growth was 75.5% (inactive).
Then `Nc1c(C(=O)Nc2cccc(Br)c2)sc2nc3c(cc12)C(O)CCC3` (stereo not given), with 30.1% (inactive); and `O=[P@@]1(c2ccccc2)O[C@H](COCc2ccccc2)[C@@H](OCc2ccccc2)[C@H](OCc2ccccc2)[C@H]1O`, with 83.3% (inactive).
As to `CC(=O)CSC(C)=O`, the growth is 99.6% (inactive).
For the compound `Nc1ncn(C2OC(CO)C(O)C2O)c(=O)n1` (stereo not given), the growth is 20.7% (inactive).
Turning to `COc1ccc(-c2cc(/C=C/C(=O)c3cc(OC)c(OC)c(OC)c3)[nH]n2)cc1OC`, the growth is 20.8% (inactive).
For the compound `c1ccc(C(NC2CC3CCC2C3)c2ccccc2)cc1` (stereo not given), the growth is 95.7% (inactive).
For the compound `O=C(N/N=C/c1cc2ccccc2c2ccccc12)c1cc(O)c(O)c(O)c1`, the growth is 94.4% (inactive).
Then `CC1(C)Cc2c(sc3ncn4nc(-c5ccc(O)cc5)nc4c23)CO1`, with 63% (inactive); and `COc1ccc(/C=C2/CN(C(=O)c3ccc(C)cc3)C/C(=C\c3ccc(OC)cc3)C2=O)cc1`, with 87.9% (inactive).
As to `CC/C(C)=C(\C)C(=O)O`, the growth was 101% (inactive).
Consider `COc1cc(Nc2ccnc(NCCCNc3ccnc4cc(Cl)ccc34)n2)cc(OC)c1`, for which the growth was 11.9% (inactive).
Regarding `CN(C)c1ccc(N=C2C=CC(=O)c3ccccc32)cc1`, the growth was 28% (inactive).
`COc1cc2nc(Nc3cccc(NC(C)=O)c3)nc(N)c2cc1OC`: the growth is 105% (inactive).
In the case of `CC(C)(Cl)CCC1=C(Cl)C(=O)c2ccccc2C1=O`, the growth was 82% (inactive).
`CCOC(=O)c1ccoc1`: the growth was 96.9% (inactive).
With `O=C1OCC2=C1C(c1cccc(Br)c1)c1cc3c(cc1N2CCO)CCC3` (stereo not given), the growth is 12.5% (inactive).
Turning to `Clc1cc2c(c(CSc3nc4ccccc4n4cccc34)c1)OCOC2`, the growth was 29.9% (inactive).
For the compound `Cc1ccc(C(=O)Nc2cccc(F)c2)cc1NC(=O)C1(c2ncnc3[nH]ccc23)CC1`, the growth was 82.4% (inactive).
`COc1ccc(Nc2ccnc(NCCNc3ccnc4cc(Cl)ccc34)n2)cc1`: the growth is 47% (inactive).
As to `CCN(CC)CCNc1ccc(CO)c2oc3cc(Cl)ccc3c(=O)c12`, the growth is 90.4% (inactive).
